Laboratory results taken from PMC5540273 (PLoS ONE, 2017).

Assays:
Conditions in all cases: concentration: 1 μM,replicates: in singlicate; n = 1
MLK1 = system: T1, MLK1
T1 construct: gene MAP3K9

MLK2 = system: MLK2
MLK3 = system: MLK3
MRCKA = system: MRCKA
MRCKB = system: T2, MRCKB
T2 construct: gene CDC42BPB

MST1R = system: MST1R
MST1 = system: T3, MST1
T3 construct: gene STK4

MST2 = system: T4, MST2
T4 construct: gene STK3

MST3 = system: T5, MST3
T5 construct: gene STK24

MST4 = system: MST4
MTOR = system: MTOR
MUSK = system: MUSK
MYLK2 = system: MYLK2
MYLK4 = system: MYLK4
MYLK = system: MYLK
MYO3A = system: MYO3A
MYO3B = system: MYO3B
NDR1 = system: T6, NDR1
T6 construct: gene STK38

NDR2 = system: NDR2
NEK10 = system: NEK10
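Note: KINOMEscan kinase panel screen.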

Row | SMILES | %Inh (MLK1) [%] | %Inh (MLK2) [%] | %Inh (MLK3) [%] | %Inh (MRCKA) [%] | %Inh (MRCKB) [%] | %Inh (MST1R) [%] | %Inh (MST1) [%] | %Inh (MST2) [%] | %Inh (MST3) [%] | %Inh (MST4) [%] | %Inh (MTOR) [%] | %Inh (MUSK) [%] | %Inh (MYLK2) [%] | %Inh (MYLK4) [%] | %Inh (MYLK) [%] | %Inh (MYO3A) [%] | %Inh (MYO3B) [%] | %Inh (NDR1) [%] | %Inh (NDR2) [%] | %Inh (NEK10) [%]
1 | Cc1nnc(-c2ccc3occ(-c4ccc(S(C)=O)cc4)c3n2)o1 (stereo not drawn) | 0 | 0 | 0 | 0 | 43 | 2 | 0 | 0 | 0 | 0 | 0 | 0 | 6 | 0 | 0 | 0 | 0 | 0 | 0 | 0
2 | O=C(NOCC1CC1)c1cc(Br)c(F)c(F)c1Nc1ccc(I)cc1Cl | 0 | 0 | 0 | 0 | 0 | 31 | 3 | 6 | 18 | 0 | 26 | 9 | 0 | 0 | 0 | 0 | 20 | 33 | 0 | 0
3 | CC(=O)Nc1nc2cnc(Nc3cc(NC(=O)c4cccc(CC(C)(C)C#N)c4)ccc3C)nc2s1 | 0 | 14 | 5 | 0 | 0 | 26 | 5 | 0 | 0 | 0 | 14 | 2 | 0 | 14 | 42 | 25 | 0 | 0 | 13 | 0
4 | C[C@@H]1CNc2c(sc3ccc4nc(-c5ccncc5)ccc4c23)C(=O)N1 | 2 | 0 | 4 | 0 | 9 | 18 | 2 | 6 | 10 | 0 | 50 | 0 | 2 | 11 | 62 | 0 | 27 | 18 | 0 | 7
5 | CC(C)c1nc(-c2cccc(NS(=O)(=O)c3ccccc3)c2)c(-c2ccnc(Nc3ccc4c(c3)CN(C)CC4)n2)s1 [GSK1649598] | 18 | 0 | 22 | 7 | 0 | 41 | 67 | 26 | 82 | 82 | 0 | 15 | 0 | 13 | 13 | 48 | 0 | 31 | 0 | 0
6 | O=C(Nc1n[nH]c2cc(-c3ccco3)ccc12)C1CC1 [SB-737447] | 0 | 34 | 0 | 25 | 1 | 0 | 0 | 15 | 17 | 3 | 0 | 0 | 86 | 6 | 44 | 14 | 0 | 0 | 22 | 0
7 | COc1cc(Nc2nccc(N3CCC(NC(=O)c4cccc(C#N)c4)C3)n2)cc(OC)c1OC (stereo not drawn) [GSK1379751] | 52 | 34 | 25 | 18 | 0 | 21 | 0 | 0 | 0 | 0 | 0 | 0 | 0 | 4 | 0 | 46 | 0 | 0 | 0 | 6
8 | NC(=O)Nc1sc(-c2ccc(F)cc2)cc1C(N)=O [GW789449] | 39 | 25 | 35 | 0 | 0 | 0 | 37 | 49 | 21 | 25 | 23 | 0 | 11 | 97.8 | 10 | 0 | 0 | 3 | 7 | 3
9 | CC(C(=O)NC1CCN(c2ccnc(Nc3ccc(F)cc3)n2)C1)c1ccc(Cl)cc1 (stereo not drawn) [GSK1379713] | 0 | 12 | 0 | 0 | 0 | 0 | 5 | 0 | 0 | 0 | 17 | 6 | 3 | 0 | 0 | 0 | 0 | 15 | 0 | 0
10 | C[C@@H]1CNc2c(sc3ccc4nc(-c5ccc(O)cc5)ccc4c23)C(=O)N1 | 0 | 9 | 0 | 0 | 0 | 23 | 0 | 42 | 25 | 0 | 0 | 0 | 14 | 10 | 65 | 22 | 93.2 | 26 | 0 | 7
11 | CN1CCN(CCNc2nc3cc(Oc4ccc(NC(=O)Nc5cc(C(F)(F)F)ccc5F)cc4)ccc3[nH]2)CC1.Cl.Cl [GW768504] | 0 | 40 | 0 | 0 | 4 | 0 | 16 | 0 | 0 | 0 | 0 | 97.3 | 6 | 0 | 0 | 0 | 20 | 51 | 7 | 0
12 | O=C(Nc1cccc(Oc2ccc3nccn3n2)c1)Nc1cccc(C(F)(F)F)c1 | 0 | 39 | 0 | 0 | 0 | 10 | 6 | 0 | 0 | 0 | 23 | 51 | 0 | 0 | 0 | 0 | 3 | 0 | 0 | 0
13 | COc1cccc(OC)c1C(=O)Nc1cccc(-c2nn3ccccc3c2-c2ccnc(Nc3cccc(F)c3)n2)c1 [GSK361065] | 4 | 10 | 10 | 0 | 3 | 23 | 20 | 61 | 7 | 0 | 0 | 3 | 0 | 0 | 87 | 28 | 13 | 17 | 13 | 0
14 | Cc1cccc2c(-c3ccncc3)c(-c3ccc(F)cc3)nn12.Cl [GW461487] | 0 | 0 | 0 | 0 | 4 | 44 | 90.4 | 46 | 16 | 0 | 0 | 7 | 2 | 0 | 14 | 8 | 0 | 25 | 0 | 14
15 | C[C@@H](Oc1cc(-n2cnc3cc(-c4cnn(C)c4)ccc32)sc1C(N)=O)c1ccccc1Cl [GSK580432] | 57 | 49 | 80 | 20 | 3 | 64 | 88 | 70 | 0 | 14 | 14 | 64 | 65 | 22 | 17 | 17 | 0 | 15 | 0 | 30
16 | Cc1ccc2c(-c3ccnc(Nc4ccc(C(F)(F)F)cc4)n3)cnn2n1 [GW819776] | 7 | 35 | 3 | 0 | 16 | 0 | 13 | 39 | 0 | 0 | 0 | 7 | 9 | 23 | 19 | 0 | 0 | 37 | 10 | 31
17 | Cn1ccc2ncnc(Oc3ccc(NC(=O)Nc4cccc(C(F)(F)F)c4)c(F)c3)c21 | 21 | 0 | 32 | 4 | 0 | 19 | 0 | 0 | 0 | 0 | 10 | 99.4 | 0 | 7 | 19 | 8 | 49 | 10 | 8 | 7
18 | COC(=O)Nc1nc2cc(Oc3ccc(NC(=O)Nc4cc(C(F)(F)F)ccc4Cl)cc3)ccc2[nH]1.Cl [GW697465] | 1 | 0 | 8 | 5 | 0 | 41 | 0 | 0 | 0 | 0 | 19 | 99.2 | 6 | 0 | 0 | 11 | 0 | 8 | 0 | 13
19 | O=c1[nH]cc(-c2ccc(O)cc2)c2sc(-c3ccncc3)cc12 [GSK1033723] | 0 | 0 | 3 | 22 | 14 | 44 | 1 | 7 | 6 | 0 | 18 | 0 | 33 | 44 | 26 | 0 | 0 | 38 | 8 | 12
20 | CCn1c(-c2nonc2N)nc2cncc(CNC3CCNCC3)c21.Cl [SB-747651] | 3 | 0 | 0 | 7 | 4 | 31 | 19 | 0 | 0 | 0 | 30 | 9 | 4 | 0 | 8 | 5 | 0 | 1 | 0 | 20
21 | CC(C)S(=O)(=O)N1CCN(Cc2ccc3c(c2)nc(NC(=O)c2ccsc2)n3C[C@H](O)c2ccccc2)CC1 [GW635815] | 90.6 | 43 | 79 | 0 | 16 | 36 | 5 | 0 | 1 | 0 | 14 | 27 | 15 | 0 | 16 | 8 | 0 | 35 | 24 | 2
